Assay results published in PubChem BioAssay AID2642 (Johns Hopkins Ion Channel Center, 2010).
Screen size: about 310,000 compounds; about 3,900 (1.3%) were called active.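 Rule for the calls: active = compounds whose thallium flux B-score, printed positive for inhibition, exceeds three library SD while starting fluorescence stays within three; inactive = the rest.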 Shown is part of a subset that was picked to be rich in actives.

Biological target: Potassium voltage-gated channel subfamily KQT member 1 (Homo sapiens) (UniProt P51787)
Assay: inhibitors of human KCNQ1 channel, primary screen, cell-based, thallium flux, high-throughput (AID 2642);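 note: channel opened by potassium depolarization with thallium stimulus after 20 min compound exposure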
Details: CHO-K1 KCNQ1, FluxOR thallium flux fluorescence, at 10 µM; hits give high values

Potassium voltage-gated channel subfamily KQT member 1 (Homo sapiens), sequence (P51787 whole entry, looked up): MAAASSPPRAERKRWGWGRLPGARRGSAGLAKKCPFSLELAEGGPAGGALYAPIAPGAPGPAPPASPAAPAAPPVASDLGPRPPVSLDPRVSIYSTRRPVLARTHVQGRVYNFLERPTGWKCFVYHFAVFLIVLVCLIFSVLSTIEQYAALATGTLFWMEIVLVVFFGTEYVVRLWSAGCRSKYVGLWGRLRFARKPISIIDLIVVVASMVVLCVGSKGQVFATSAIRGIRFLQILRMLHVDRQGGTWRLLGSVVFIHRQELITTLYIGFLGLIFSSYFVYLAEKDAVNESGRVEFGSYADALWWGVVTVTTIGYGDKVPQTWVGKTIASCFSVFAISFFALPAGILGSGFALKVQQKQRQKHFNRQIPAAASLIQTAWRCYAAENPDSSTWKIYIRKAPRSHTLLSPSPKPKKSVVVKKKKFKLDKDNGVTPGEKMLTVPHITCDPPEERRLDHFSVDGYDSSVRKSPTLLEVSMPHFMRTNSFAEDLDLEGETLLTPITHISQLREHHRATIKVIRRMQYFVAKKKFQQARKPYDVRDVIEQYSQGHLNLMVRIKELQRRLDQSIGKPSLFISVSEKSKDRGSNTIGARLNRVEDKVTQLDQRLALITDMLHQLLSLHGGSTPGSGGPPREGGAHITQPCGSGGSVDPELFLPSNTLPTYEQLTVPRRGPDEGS

Compound	B-score
COc1ccccc1N1CCN(c2ccc([N+](=O)[O-])nc2)CC1	inactive
CC(C)(C)c1ccc(SCCc2ccncc2)cc1	inactive
COC1=CCC2([N+](=O)[O-])CN(CC(=O)O)CC1([N+](=O)[O-])C2 (configuration not stated)	inactive
COc1cccc(/C=N/NC(=O)c2[nH]nc3c2CCc2ccccc2-3)c1O	inactive
CCC[C@@H]1C[C@@]1(CCC)[C@@H](NC(=O)c1ccccc1)c1ccc(C(=O)OC)cc1	12 (active)
COc1ccc(OC)c(Nc2nc3ccccc3n3cnnc23)c1	inactive
COc1ccc(Cc2nnc(SCC(=O)Nc3ccc(C)c(C)c3)o2)cc1OC	inactive
Cc1cc(Br)ccc1NC(=O)c1cnc(N2CCN(c3ccccn3)CC2)c2ccccc12	7 (active)
COc1ccccc1C1SCCN1C(=O)c1ccc([N+](=O)[O-])cc1 (configuration not stated)	inactive
CCCOc1ccc2c3c(c(=O)oc2c1OCCC)CCC3	8 (active)
CCOC(=O)N1CCN(C(=O)C2CCN(c3ncnc4c3sc3cccc(F)c34)CC2)CC1	6 (active)
CS(=O)(=O)N(CC(=O)Nc1ccc(Cl)c(Cl)c1)C1CCCCC1	7 (active)
CCOc1cc(C2C(C(=O)OC(C)C)=C(C)NC3=C2C(=O)CCC3)cc([N+](=O)[O-])c1O (configuration not stated)	inactive
Cc1ccc(N(CC(=O)Nc2cccc(N(C)S(C)(=O)=O)c2)S(C)(=O)=O)cc1	inactive
Cc1ccccc1Cn1c2ccccc2c2cnn(CC(=O)NCc3ccco3)c(=O)c21	inactive
CCCOc1ccc(C(=O)CCC(=O)OC(C)C(=O)Nc2ccc(NC(C)=O)cc2)cc1 (configuration not stated)	inactive
CN(Cc1ccc(F)cc1Cl)S(=O)(=O)c1cccs1	inactive
COc1ccc(C(=O)OCC(=O)Nc2cccc(C(C)=O)c2)cc1OC	inactive
CNC(=O)C1CC(=O)N(Cc2ccc3c(c2)OCO3)C(=Nc2ccc(F)cc2)S1 (configuration not stated)	inactive
Cc1ccc(C)c(NC(CC(=O)c2ccccc2)C(=O)OCC(=O)c2cccs2)c1 (configuration not stated)	inactive
COc1ccc(C(=O)N2CCc3cc(OC)c(OC)cc3C2c2cccc([N+](=O)[O-])c2)cc1 (configuration not stated)	7 (active)
COc1cc(C(=O)N/C(=C\c2cn(C)c3ccccc23)C(=O)N2CCOCC2)cc(OC)c1OC	inactive
N#Cc1ccc(CSc2ncccn2)cc1	inactive

Compound	B-score
COCCN1C2=C(COC(C)(C)C2)C(=S)NC1c1ccccc1 (configuration not stated)	inactive
COc1cccc2c(C)c(C(=O)O)[nH]c12	inactive
COc1cccc(CNCCc2c[nH]c3ccccc23)c1OCc1ccccc1F	8 (active)
Cc1cc2nc3c(=O)n(Cc4ccccc4)c(=O)[nH]c3nc2cc1N	8 (active)
Cc1cccc(NC(=S)Nc2ccc3cn[nH]c3c2)c1	inactive
CCCCN(CC)CCNC(=O)CCNC(=O)Cn1ccc2ccccc2c1=O	inactive
CC(C)CCNC(=O)Cn1c(=O)oc2cc(S(=O)(=O)N3CC(C)CC(C)C3)ccc21 (configuration not stated)	inactive
COc1ccccc1C(c1nnnn1CC1CCCO1)N1CCN(c2ccccc2)CC1 (configuration not stated)	inactive
CC1CCC2(CC1)NC(=O)N(CC(=O)c1ccc3c(c1)OCO3)C2=O (configuration not stated)	inactive
c1ccc2sc(NN=C3CCCC3)nc2c1	inactive
CCOC(=O)c1cnc2c(c(C)nn2CC)c1Cl	inactive
Cc1ccc(S(=O)(=O)NC(=O)Nc2nc(-c3ccc(F)c(F)c3)cs2)cc1	inactive
Cc1cccc(NC(=O)CSCC(=O)Nc2nnc(C3CC3)s2)c1	inactive
CC(C)OC(=O)C(C#N)c1nc2ccccc2nc1N1CCN(Cc2ccccc2)CC1 (configuration not stated)	7 (active)
COc1ccc(-c2cc(C(F)(F)F)nc(S(C)(=O)=O)n2)cc1OC	7 (active)
Cc1cccc(NC(=O)NC(=S)NC(=O)c2ccccc2)c1	inactive
CCC(C)NC(=O)CN(C1CCCCC1)S(C)(=O)=O (configuration not stated)	inactive
CCCN(CCC)c1nc2c(C)cccn2c(=O)c1/C=C1/SC(=S)N(Cc2ccco2)C1=O	14 (active)
COc1ccc(OC)c(C(=O)NC(CC(N)=O)c2ccc(N3CCC(N4CCCCC4)CC3)c([N+](=O)[O-])c2)c1 (configuration not stated)	inactive
CCOC(=O)COn1c(=O)c(-c2ccc(OCC)cc2)[n+]([O-])c2ccccc21	inactive
CC(=O)Nc1ccc(N2C(=O)CCC2=O)cc1C	inactive
COCCN1Cc2cccc(C(=O)Nc3ccccc3OC)c2C1=O	inactive
CCNS(=O)(=O)c1ccc(NC(=O)Nc2cccc(C(F)(F)F)c2)cc1	inactive

Compound	B-score
CC(NC(=O)COC(=O)C1CCN(S(=O)(=O)c2ccccc2C(F)(F)F)CC1)c1ccccc1 (configuration not stated)	inactive
O=C(Cn1nnc2ccccc2c1=O)Nc1cc(C(F)(F)F)ccc1N1CCOCC1	inactive
CC(C)OCCCNC(=O)c1cc(Sc2ccc(F)cc2)nc2ccccc12	inactive
Cc1ccc(OC(=O)c2cncc(Br)c2)c(C)c1	inactive
S=C(NN=C1CCN(Cc2ccccc2)CC1)NC1CCCCC1	inactive
CC1CCc2c(c3ccccc3[nH]c2=O)O1 (configuration not stated)	inactive
CC1(C(=O)N/N=C/c2cc3c(cc2Br)OCO3)CC1(Br)Br (configuration not stated)	9 (active)
Cc1cc(/C=C2/SC(=O)N(CC(=O)N3CCCC3)C2=O)ccc1N1CCOCC1	inactive
COc1ccc(-c2csc3ncnc(Oc4ccc5c(C)cc(=O)oc5c4)c23)cc1	inactive
Cc1cc(-c2csc(N)n2)c(C)n1Cc1ccccc1	inactive
CCC(=O)N1CCC(C(N)=O)(N2CCCCC2)CC1	inactive
O=C(Nc1ccc(N2CCOCC2)nc1)c1c(F)cccc1F	inactive
CC1(C(=O)NCCc2c[nH]c3ccccc23)C=CC2(CCCCC2)N1C(=O)c1ccccc1 (configuration not stated)	inactive
COc1cc(OC)cc(C(=O)NC(=S)N2CCN(c3ccc(C(F)(F)F)cc3[N+](=O)[O-])CC2)c1	inactive
COc1ccc(NC(=O)NNC(=O)COc2cc(C)c(Cl)c(C)c2)c(OC)c1	inactive
CC(=O)N/N=C(\C)c1ccc(Br)cc1Br	inactive
COc1c(C)cc(C(=O)C2CCCN(S(=O)(=O)c3c(C)noc3C)C2)cc1C (configuration not stated)	inactive
Cc1nc(C(=O)NCc2ccccc2)sc1C1(C)CC(c2cccnc2)=NO1 (configuration not stated)	inactive
COc1ccccc1CNC(=O)C1Cc2ccccc2C(=O)O1 (configuration not stated)	inactive
NS(=O)(=O)c1ccc(NC(=S)Nc2ccc(Br)c(Cl)c2)cc1	8 (active)
CC(=O)NCC(=O)NC1CCCc2c1cnn2-c1ccccc1F (configuration not stated)	inactive
